Test results published in PubChem BioAssay (NCI).
Compounds without any hit were thinned out: in the full panel of roughly 79,000, 15% have a hit. Values without a mark were called inactive. Active and inactive are the calls of the source. Rule as the data show it: active = growth inhibition above about 70%; inactive = the rest.

Assay: NCI Yeast Anticancer Drug Screen. Data for the wt2 strain (AID 169);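 also: 0% = growth of vehicle-treated yeast cultures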
Details: S. cerevisiae wt2 strain growth inhibition, hits give high values
Procedure: Growth inhibition of yeast strains with defined genetic alterations is measured as a screen for potential anti-cancer activity. Selected strains with alterations in DNA damage repair or cell cycle control were exposed to compounds and growth inhibition was measured relative to vehicle treated controls. The strain used in this assay is wt2

Row | SMILES | growth inhibition (at 1.2 µM) [%] | growth inhibition (at 3.7 µM) [%] | growth inhibition (at 11.0 µM) [%] | growth inhibition (at 33.0 µM) | growth inhibition (at 100.0 µM)
1 | CCC(C)C(=O)OCC(=O)c1ccc(-c2ccccc2)cc1 (stereo not given) | -1 | -2 | -1 | -5% | -6%
2 | O=Cn1c2ccccc2c2ccccc21 | -12 | -21 | -7 | -18% | 46%
3 | CN(C)CCn1c2ccccc2c2nc3cc4ccccc4cc3nc21 | 18 | 15 | 27 | 77% (active) | 98% (active)
4 | CC[C@]1(O)C[C@H]2CN(CCc3c([nH]c4ccccc34)[C@@](C(=O)OC)(c3cc4c(cc3OC)N(C)[C@H]3[C@@](O)(C(=O)OC)[C@H](OC(C)=O)[C@]5(CC)C=CCN6CC[C@]43[C@@H]65)C2)C1 | -1 | 0 | -3 | -3% | -4%
5 | CC1C=CN(N(C)C)C2=C1C(=O)c1cnccc1C2=O (stereo not given) | 5 | 6 | 43 | 90% (active) | 96% (active)
6 | CCOC(=O)C1=C(C)NC(C)=C(C(=O)OCC)C1c1cccc([N+](=O)[O-])c1 | -43 | -44 | -13 | 45% | 92% (active)
7 | CCc1nc2ccc(N=Nc3c(O)ccc4ccccc34)cc2[nH]1 | -13 | 12 | -5 | 12% | 96% (active)
8 | CCOC(=O)c1sc2[n+](c1C)C(=O)/C(=C/c1cc(OC)c(OC)c(OC)c1)S2 | 2 | 3 | 47 | 85% (active) | 95% (active)
